# Screening results deposited in PubChem BioAssay by National Center for Advancing Translational Sciences (NCATS).
# Hits are enriched below; roughly 19% of the tested compounds scored in any of these assays.
# HT1080 IDH1KD tx: qHTS for induction of synthetic lethality in tumor cells producing 2HG: qHTS for the HT-1080-IDH1KD cell line | 360,000 tested, 2% active | Potency, µM (doses to about 46.1 µM), without a hit: at the highest dose activity, negative = toxicity, hits mostly cytotoxic | HT-1080 IDH1 knockdown viability, ATP luminescence, 48 h;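 further: potency means the concentration at half of the fitted maximal effect; 0% = DMSO wells and -100% = cell-free medium wells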
#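 HT-1080-IDH1KD cells (IDH1 knocked down), 750/well in RPMI with 5% FBS, treated with compound 48 h at 37 degrees C. Viability by CellTiter-Glo luminescence, normalised to DMSO and no-cell wells; concentration-response curves classed.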
# ELG1 DNA repair: qHTS screen for small molecules that inhibit ELG1-dependent DNA repair in human embryonic kidney (HEK293T) cells expressing luciferase-tagged ELG1; HEK293T ELG1-luciferase reporter, luminescence, 16 h; DNA damage induced by 5-fluorouridine; Potency, µM (highest dose often 46.1 µM), for inactives: at the top dose activity change, negative = inhibition, usual class: inhibitors; 330,000 tested, 2.3% active; AID 504467, 2011; further: potency means the concentration at half of the fitted maximal effect; nearly all actives have a fitted effect of over 55% in size
#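 Step one: seed 2,000 cells per well. Step two: pin-transfer compound or DMSO alongside 5-fluorouridine. Step three: incubate 16 hr, 37 °C, 5% CO2. Step four: add ONE-Glo, wait 30 min, read luminescence.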
# TDP1 cell noCPT: qHTS for Inhibitors of human tyrosyl-DNA phosphodiesterase 1 (TDP1): qHTS in cells in absence of CPT | 420,000 tested, 15% active | DT40 Tdp1-/- hTDP1 cells, no CPT, ATP luminescence, 48 h | Potency, µM (titrated, usually from 46.2 µM), inactives show top-dose activity change, negative = growth inhibition, hits mostly inhibitors; further: potency means the concentration at half of the fitted maximal effect; nearly all actives have a fitted effect of over 55% in size
#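 Growth kinetics read by CellTiter-Glo luminescence after ≥48 hr at 37 °C. Cells: DT40 Tdp1-/- stably carrying human TDP1, 400 per well, compound exposure in the absence of CPT (DMSO vehicle).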
# HT1080NT lethal: qHTS for induction of synthetic lethality in tumor cells producing 2HG: qHTS for the HT-1080-NT fibrosarcoma cell line; HT-1080-NT fibrosarcoma viability, CellTiter-Glo ATP luminescence, 48 h; Potency, µM (top dose mostly 46.1 µM), without a hit: top-dose activity, negative = less viability, actives largely listed as cytotoxic; 360,000 tested, 1.6% active;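 further: NT is the 2HG producing partner of a matched IDH1 knockdown line; potency means the concentration at half of the fitted maximal effect; 0% = DMSO-treated cells and -100% = media-only wells without cells; nearly all actives have a fitted effect of over 55% in size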
#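 Read-out is CellTiter-Glo luminescence after 10 minutes at room temperature, following 48 hours' compound treatment of HT-1080-NT cells (750 cells/well, RPMI, 5% FBS, 37 degrees C).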
# DT40 TDP1 CPT: qHTS for Inhibitors of human tyrosyl-DNA phosphodiesterase 1 (TDP1): qHTS in cells in presence of CPT; Potency, µM (top dose mostly 46.2 µM), without a hit: at the highest dose activity change, negative = growth inhibition, actives largely listed as inhibitors; 420,000 tested, 12% active; chicken DT40 Tdp1-/-;hTDP1 cells + 20 nM CPT, ATP luminescence, 48 h; AID 686979, 2013; further: potency means the concentration at half of the fitted maximal effect; nearly all actives have a fitted effect of over 55% in size
#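 Chicken DT40 Tdp1-/- cells stably complemented with human TDP1 were seeded at 400 cells/well in medium containing 20 nM camptothecin, exposed to pin-transferred compounds, and grown at 37 °C for at least 48 hr. Viability was read as ATP luminescence.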
# IL-1B inflam inh: qHTS for Inhibitors of Inflammasome Signaling: IL-1-beta AlphaLISA Primary Screen; activity change, % at 57.5 µM; AID 743279, 2014; 360,000 tested, 4.7% active; THP-1 LPS/ATP IL-1B secretion, AlphaLISA, 16 h; hits give low values; in the data active means activity change below about -50%; inconclusive means mostly about -30% to -49%
#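 Secreted IL-1B measured by AlphaLISA bead assay after 16 h compound exposure of THP-1 cells; compounds (final up to 57.5 uM) added 1 h before LPS (250 ng/mL) and ATP (1.25 mM) stimulation; lower signal means less secretion.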
# The depositor's hits bear a star; ? = inconclusive; . = no result shown; [ ] = remark or other dose. Unless noted, the call rests on the fitted dose curve; in most records, active means well fitted curve in the direction sought with a large enough effect; inconclusive means small, poorly fitted or top-dose-only effect, or another doubt; inactive means no such curve, though single readings can be large; an effect the other way counts as inactive or inconclusive. Unless noted, on the % scale 0 is the no-effect control and ±100 the full control effect.
SMILES,HT1080 IDH1KD tx,ELG1 DNA repair,TDP1 cell noCPT,HT1080NT lethal,DT40 TDP1 CPT,IL-1B inflam inh
O=C(CN1c2ccccc2Sc2ccccc21)NNC(=O)Nc1ccc(Cl)cc1,21µM*,-11%,?,23µM*,?,-80*
COc1ccc(N2CCN(C(=O)c3ccc(OCc4c(C)noc4C)c(OC)c3)CC2)cc1,1%[9.24 µM],-13%,-21%,-1%,?,-1
CC(CC(=O)Nc1ccc(Cl)c(S(=O)(=O)N2CCOCC2)c1)c1ccccc1 (stereo unspecified),-13%,8.2µM*,?,18µM*,?,-18
COc1cccc(CNC(=O)CSc2nc(=O)[nH]c3c2CCC3)c1,.,.,-10%,.,11%,.
Cc1cccc(NC(=O)C(Cc2ccccc2)n2cccc2)c1 (stereo unspecified),2%,?,?,4%,?,?
COc1cc(SC)ccc1C(=O)Nc1ccc(Br)cn1,20%,?,13µM*,27%,?,-10
CC(C)Cc1nnc(NC(=O)CCC(=O)NC2CCCCCC2)s1,1%,1%,24%,-1%,-6%,52
COc1ccccc1NC(=O)c1ccc(COc2ccccc2OC)o1,4%,?,-24%,-2%,-16%,-2
O=C(CCS(=O)(=O)c1ccccc1)Nc1nc(-c2cccs2)cs1,-16%,?,21µM*,-10%,?,-74*
O=C(Cc1ccc(F)cc1)NCCc1csc2nc(-c3ccc(Cl)cc3)nn12,.,.,21µM*,.,?,.
Cc1ccc(C)c(S(=O)(=O)NCc2ccc(C(=O)NCc3ccccn3)cc2)c1,-4%[9.24 µM],-15%,-27%,-1%,-8%,9
COc1cc(/C=N/Nc2nc3c(c(=O)n(C)c(=O)n3C)n2Cc2ccccc2)ccc1OC(=O)c1ccco1,1%,18µM*,5.2µM*,0%,5.8µM*,?
Cn1cc(-c2csc(C(O)c3ccc(F)c(F)c3)n2)cn1 (stereo unspecified),15%,.,?,-3%,?,15
O=C(Nc1ccc2c(c1)OCO2)c1cc(C2CCCCN2C(=O)c2ccccc2)on1 (stereo unspecified),1%,.,9.2µM*,-20%,13µM*,-1
COc1ccc(-c2noc(CSc3nnc(-c4ccncc4)n3-c3ccccc3)n2)cc1,.,.,23µM*,.,16µM*,.
OCC(S)CS (stereo unspecified),.,.,17µM*,.,?,.
O=C(Nc1cccc2ccccc12)c1ccc([N+](=O)[O-])o1,13µM*,?,26µM*,?,15µM*,-97*
O=C(C[C@@H]1C/C=C\CC[C@H](Cc2ccc(F)cc2)C(=O)OC[C@@H]2CCCN2C1=O)N[C@H](CO)Cc1ccccc1,-2%,21µM*,5.2µM*,-3%,6.5µM*,-13
